SMILES strings stand for the structures. The panel holds about 79,000 compounds, 15% with a hit somewhere; the sample as a whole holds those more often. Unmarked numbers belong to inactive results. Activity calls are given as the source filed them. Rule as the data show it: active = growth inhibition above about 70%; inactive = the rest.

The values that follow come from PubChem BioAssay (NCI).

The nature of test [1]: NCI Yeast Anticancer Drug Screen. Data for the rad50 strain (AID 155).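 Also: 0% = growth of vehicle-only cultures of the same strain.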 As to conditions: S. cerevisiae rad50 strain growth inhibition; at 50.0 µM; hits give high values. The method in brief:
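Relative growth inhibition (compound vs vehicle) was measured in yeast with a defined repair-gene alteration.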

Test [2] is described as follows: NCI Yeast Anticancer Drug Screen. Data for the mec2-1 strain (AID 157). As to conditions: S. cerevisiae mec2-1 strain, at 50.0 µM, hits give high values. In a few lines:
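Vehicle-treated cultures served as reference for growth inhibition of compound-exposed mec2-1 yeast.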

A short description of test [3]: NCI Yeast Anticancer Drug Screen. Data for the sgs1 mgt1 strain (AID 161).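 Also: 0% = growth of cultures given vehicle only.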 As to conditions: S. cerevisiae sgs1 mgt1 strain, at 50.0 µM, hits give high values. The method in brief: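 Test agents were incubated with a DNA-repair-mutant yeast strain. Growth was then read and compared against vehicle-treated controls.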
Test [4] in a line: NCI Yeast Anticancer Drug Screen. Data for the cln2 rad14 strain (AID 165).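 Also: 0% = growth equal to vehicle treated cultures.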 As to conditions: S. cerevisiae cln2 rad14 strain, at 50.0 µM, hits give high values. In a few lines:
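Each compound was tested on cln2 rad14 yeast. Inhibition of growth was calculated against vehicle-exposed controls.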

Test [5] in a line: NCI Yeast Anticancer Drug Screen. Data for the bub3 strain (AID 167). As to conditions: S. cerevisiae bub3 mutant strain, at 50.0 µM, hits give high values. In a few lines: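 Screening used yeast with an engineered genetic alteration affecting cell cycle control. Compound-exposed cultures were compared with vehicle cultures, and reduced growth was taken as inhibition.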
Test [6] in a line: NCI Yeast Anticancer Drug Screen. Data for the mlh1 rad18 strain (AID 175). The settings on record: S. cerevisiae mlh1 rad18 strain growth inhibition; at 50.0 µM; hits give high values. In a few lines:
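Vehicle-treated cultures served as the reference for growth inhibition in a yeast strain carrying DNA damage repair alterations exposed to each compound.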

As to `O=C(Nc1nc2ccccc2[nH]1)C(F)(F)F`, the growth inhibition in test [1] is -6.8%; in test [2], -13.4%; in test [3], -3.85%; in test [4] it was 5.55%; in test [5], -2.55%; in test [6], 20%.
Take `O=C1NC(=O)C2(CCC(O)C2)c2cc[n+]([O-])cc21` (stereo not given): the growth inhibition in test [1] is -8.55%; in test [2], -41.4%; in test [3] it was -13.6%; in test [4], 8.25%; in test [5], -25.6%; in test [6], -83.8%.
On to `COC(=O)[C@H]1C=C[C@H](OC2OC(COC(C)=O)C(OC(C)=O)C(OC(C)=O)C2OC(C)=O)n2c(=O)n(-c3ccccc3)c(=O)n21` (stereo not given in full), for which the growth inhibition in test [1] is 8.3%; in test [2] it was 14%; in test [3] it was -1.25%; in test [4], 5.5%; in test [5] it was 15.8%; in test [6] it was -48%.
As to `CCOC(=O)Nc1ccc(C(=O)OCC)cc1`, the growth inhibition was 29.8% in test [1]; -15.1% in test [2]; 7.85% in test [3]; 8.1% in test [4]; -16.3% in test [5]; 13.7% in test [6].
Regarding `CC(C)NNC(=O)c1ccc(N)cc1`, the growth inhibition was 16.1% in test [1]; 6.05% in test [2]; 4.55% in test [3]; 6.55% in test [4]; 4.8% in test [5]; 6.35% in test [6].
As to `Cc1cccc[n+]1CC(=O)c1ccccc1`, the growth inhibition in test [1] was 17.2%; in test [2], 31.2%; in test [3] it was 34.5%; in test [4] it was -3.65%; in test [5], 18.6%; in test [6] it was 20.9%.
On to `N=c1nc(N)ss1`, for which the growth inhibition in test [1] was 15.8%; in test [2], 5.85%; in test [3] it was 16.4%; in test [4], -31.6%; in test [5] it was 21.7%; in test [6] it was 44%.
With `CCOC(=O)C(CSC(=O)c1ccccc1)NC(=O)OCc1ccccc1` (stereo not given), the growth inhibition in test [1] was 40.4%; in test [2], -3.35%; in test [3], 21.2%; in test [4] it was -29.6%; in test [5] it was 2.65%; in test [6], 20.1%.
For the compound `COc1ccc2c(c1CCl)C(=O)OC2`, the growth inhibition in test [1] is 13.6%; in test [2], -9.1%; in test [3] it was -2.05%; in test [4] it was -20.6%; in test [5], 12.2%; in test [6], -1.05%.
For `O=C(Nc1ccc(Cl)cc1[N+](=O)[O-])Oc1ccc(C(=O)OCc2ccccc2)cc1`, the growth inhibition in test [1] is 76.3% (active); in test [2], 75.1% (active); in test [3], 71.5% (active); in test [4], 48.5%; in test [5], 84.2% (active); in test [6] it was 78.1% (active).
Turning to `CC(=O)CC(=O)Nc1cc(C)c(NC(=O)CC(C)=O)cc1C`, the growth inhibition in test [1] was 26.2%; in test [2], 26.6%; in test [3], 31.1%; in test [4], 7.55%; in test [5], 38.8%; in test [6], 30.6%.
Consider `Cc1ccc(CC(=O)C(=O)O)c([N+](=O)[O-])c1`, for which the growth inhibition is -9.7% in test [1]; 38.1% in test [2]; 4.5% in test [3]; -23.6% in test [4]; -17.9% in test [5]; 8.2% in test [6].
For the compound `CC(=O)OC1[C@H](OC(C)=O)C2=C(C)[C@@H](OC(C)=O)C[C@@]2(C(C)(C)O)[C@@H](OC(C)=O)[C@H]2[C@@]1(C)[C@@H](OC(C)=O)CC(OC(C)=O)[C@]21CO1` (stereo not given in full), the growth inhibition in test [1] was 3.4%; in test [2] it was 29.9%; in test [3], -20.3%; in test [4], 7.05%; in test [5] it was -32.8%; in test [6] it was -59%.
On to `Cc1ccc(C)c(NC(=O)/C=N/O)c1`, for which the growth inhibition in test [1] was 1%; in test [2], -5.95%; in test [3] it was 18.5%; in test [4], 12.4%; in test [5], 2.3%; in test [6], 1%.
For the compound `COC1OC(C(=O)O)C(O)C(O)C1O` (stereo not given), the growth inhibition in test [1] was 6.75%; in test [2], -21.1%; in test [3], -2.6%; in test [4], -4%; in test [5], -17.6%; in test [6] it was 8.3%.
As for `CCCCC(CC)CNCC(CC)CCCC` (stereo not given), the growth inhibition in test [1] is 33.8%; in test [2], 45.5%; in test [3], 14.8%; in test [4] it was 40.6%; in test [5] it was 5.5%; in test [6], 26.1%.
In the case of `N=C(N)c1ccncc1`, the growth inhibition in test [1] is -0.6%; in test [2] it was 5.75%; in test [3], 8.45%; in test [4], -32%; in test [5], 4.75%; in test [6], -1.95%.
With `N#CCCN(c1ccc(C=Nc2ccccc2Cl)cc1)S(=O)(=O)c1ccccc1`, the growth inhibition in test [1] is -18.1%; in test [2], -9.8%; in test [3] it was -13.7%; in test [4] it was 4.25%; in test [5] it was -6.5%; in test [6], 16.2%.
Consider `CN(C(=O)c1ccco1)C(=S)N1CCN(c2ccccc2)CC1`, for which the growth inhibition in test [1] was -17%; in test [2], -1.95%; in test [3], -0.7%; in test [4], 10.2%; in test [5], 13.8%; in test [6] it was -13.3%.
On to `O=C(O)/C=C/C(=O)N(c1ccccc1)N(C(=O)/C=C/C(=O)O)c1ccccc1`, for which the growth inhibition was 5.9% in test [1]; -9.05% in test [2]; 5.15% in test [3]; 5.65% in test [4]; 5.55% in test [5]; 17.5% in test [6].
